Screens as filed in PubChem BioAssay.
BAZ2B block = BAZ2B (human) inhibition; Q9UIF8; AlphaScreen BAZ2B-H3K14Ac peptide displacement; Potency, µM (series often up to 114 µM), most hits filed as inhibitors; actives 4.4% (n = 360,000); further: nearly all actives have a fitted effect of over 60% in size
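In this displacement format the biotinylated H3(5-23) peptide acetylated at Lys14 serves as ligand at 50 nM, with BAZ2B at 50 nM in PBS pH 7.4 containing 0.01% Tween-20. Donor and acceptor beads are 10 ug/mL final.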
Sfp inh = blocks B. subtilis Sfp PPTase activity; Potency, µM, most hits filed as inhibitors; actives 3.5% (n = 310,000); Biochemical Sfp PPTase activity, qHTS; Q9F4F7; AID 1490;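 further: the enzyme is Sfp with the accession as filed and its product quenches rhodamine fluorescence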
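With Hepes-Na pH 7.6 buffer containing 10 mM MgCl2, Sfp (15 nM) modified BHQ-2-YbbR (12.5 uM) using rhodamine-CoA (5 uM). Two reads 30 minutes apart at 525/598 nm yielded each well's rate.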
HP1b chromo inh = HP1-beta chromodomain-methylated histone interaction inhibition; P83916; AlphaScreen HP1-beta / biotin-H3K9me3 peptide binding; Potency, µM (top dose mostly 114 µM), hits mostly inhibitors; actives 0.56% (n = 390,000); AID 540317; further: nearly all actives have a fitted effect of over 70% in size
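HP1-beta protein (50 nM final) preincubated 30 min at room temperature with biotinylated H3(1-18)K9me3 peptide (50 nM) in PBS pH 7.4, 0.01% Tween-20, then compound added for 30 min. AlphaScreen streptavidin donor/nickel chelate acceptor beads (10 ug/mL final), 30 min dark, luminescence read.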
TDP1 inh = TDP1 (human) enzyme inhibition. Q9NUW8. recombinant TDP1, AlphaScreen DNA substrate cleavage. Potency, µM (titrated, usually from 130 µM), actives largely listed as inhibitors. actives 0.28% (n = 350,000); further: nearly all actives have a fitted effect of over 40% in size
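Enzyme-compound mixtures sat 15 min at room temperature, followed by a 5 min reaction with 15 nM final substrate and 10 min with AlphaScreen beads. Recombinant human Tdp1 was used at 1 nM final.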
JMJD2A Tudor inh = blocks the human JMJD2A Tudor domain; O75164; AlphaScreen JMJD2A-Tudor / H3K4me3 peptide binding; Potency, µM (series often up to 114 µM), most hits filed as inhibitors; actives 4.4% (n = 390,000); AID 504339; further: nearly all actives have a fitted effect of over 50% in size
G9a block = inhibitors of human histone lysine methyltransferase G9a. Q96KQ7. G9a H3K9 monomethylation, AlphaScreen, 2 h. Potency, µM (titrated, usually from 102 µM), actives largely listed as inhibitors. actives 8.8% (n = 350,000); further: nearly all actives have a fitted effect of over 75% in size
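Quantitative HTS format: methyltransferase activity on a biotin-tagged H3K9 peptide is measured by AlphaScreen, using a rabbit anti-monomethyl-H3K9 antibody with streptavidin donor and anti-IgG acceptor beads. Final levels are 20 nM enzyme, 500 nM peptide, 20 uM SAM; 2 h RT.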
Of the large screens only hits and unclear results are named; the others gave an inactive call. Sampled rows, rich in hits. Any-hit rate of the full collection: about 12%. The call rests on the fitted dose curve; in most records, active means well fitted curve in the direction sought with a large enough effect; inconclusive means small, poorly fitted or top-dose-only effect, or another doubt; inactive means no such curve, though single readings can be large; an effect the other way counts as inactive or inconclusive.

O=[N+]([O-])c1ccc(Sc2ccc(Cl)c(Cl)c2)nc1	BAZ2B block 22µM, JMJD2A Tudor inh inconclusive, G9a block inconclusive
CCOc1cc(C(C(=O)NCC2CCCO2)N(C(=O)Cn2nnc3ccccc32)c2ccc(NC(C)=O)cc2)ccc1O (centres undefined)	G9a block 45µM (no result: TDP1 inh)
COc1ccc(Cl)cc1NC(=O)CN(C)C(=O)c1cc2ccccc2cc1O	BAZ2B block inconclusive, G9a block 50µM (no result: Sfp inh)
Cc1ccc(Cl)c(OCC(=O)Nc2cccnc2)c1	BAZ2B block inconclusive
CCOCC(=O)Nc1nnc(COc2ccc(Cl)cc2)s1	Sfp inh 28.2µM, HP1b chromo inh inconclusive, JMJD2A Tudor inh inconclusive, G9a block 3.98µM
CCOC(=O)CN1C(=O)C(O)=C(C(C)=O)C1c1ccc([N+](=O)[O-])cc1 (centres undefined)	BAZ2B block inconclusive, G9a block inconclusive
CN(C)C(=O)c1cc2cc(Br)ccc2s1	none
CCCCCCCn1ccc(=N)cc1	G9a block 6.3µM
COc1cccc(/C=N/NC(=O)c2c(C)nc3ccc(Br)cn23)c1O	BAZ2B block 7.9µM, TDP1 inh 56µM, JMJD2A Tudor inh 35µM
Cc1cc[n+](-c2[nH]c(=O)sc2/C=N/N=C(\[O-])c2ccncc2)cc1	BAZ2B block 56.2µM, TDP1 inh 39.8µM
COc1ccccc1C(=O)NC1=NC(c2ccc(Br)cc2)CC(=O)N1 (centres undefined)	none (no result: Sfp inh)
COC(=O)CC1c2ccccc2C(Cc2ccc(OC)cc2)C(C)N1C(=O)OC (centres undefined)	none (no result: BAZ2B block, HP1b chromo inh, JMJD2A Tudor inh, G9a block)
CC(C)(C)NC(=O)NC(=O)CN1CCN(c2ccccc2O)CC1	none
CC(C)=NNc1nc(-c2ccccc2)cs1	Sfp inh 79µM, G9a block inconclusive
CCCc1cc(=O)[nH]c(SCC(=O)c2c(N)n(C)c(=O)n(C)c2=O)n1	none
O=C(Nc1cc(N2CCOCC2)ncn1)NC1(C(F)(F)F)Oc2ccccc2O1	JMJD2A Tudor inh 89µM, G9a block 2.2µM
CCN1CCC2(CC1)N=C(c1ccc(F)cc1)C(=S)N2	Sfp inh 22µM, G9a block 11µM
O=[N+]([O-])c1ccc(/C=N/NC2=NS(=O)(=O)c3ccccc32)cc1	none
Cc1cc(-c2csc(NC(=O)c3ccc(=O)n(C)n3)n2)c(C)n1CC1CCCO1 (centres undefined)	BAZ2B block inconclusive, Sfp inh 50.1µM, TDP1 inh 50.1µM, G9a block inconclusive
O=C1c2[nH]nc(-c3ccccc3O)c2C(c2ccc(F)cc2)N1Cc1ccco1 (centres undefined)	BAZ2B block inconclusive, JMJD2A Tudor inh inconclusive
COc1ccc(C)cc1S(=O)(=O)NCC(c1ccc2c(c1)OCO2)N1CCN(C)CC1 (centres undefined)	G9a block 11.2µM (no result: Sfp inh, TDP1 inh)
COc1cc2c(cc1OC)CN(c1nc(CN3CCCC3)nc3sc(C)c(C)c13)CC2	BAZ2B block 79.4µM, Sfp inh inconclusive, JMJD2A Tudor inh inconclusive, G9a block 35.5µM
CC(C)(C)CN1CCN(CC#Cc2ccccc2)CC1CCO (centres undefined)	none (no result: G9a block)
C=CC[n+]1c(-c2ccc(Cl)cc2Cl)csc1Nc1ccc(NC(C)=O)cc1	BAZ2B block 28µM, HP1b chromo inh inconclusive, JMJD2A Tudor inh 28µM, G9a block 40µM
CC(C)ON(C(C(=O)NO)C(C)C)S(=O)(=O)c1ccc(-c2ccccc2)cc1 (centres undefined)	none (no result: BAZ2B block, HP1b chromo inh, JMJD2A Tudor inh, G9a block)
COc1cccc(C2c3[nH]c4ccccc4c3CCN2Cc2cnc(C)s2)c1OC (centres undefined)	BAZ2B block 25µM, JMJD2A Tudor inh inconclusive
CCOc1ccc(CNC(=O)CCCn2c(=O)c3cccn3c3cccnc32)cc1	none (no result: Sfp inh)
C=CCOc1ccc(C(=O)Nc2ccccc2C(=O)NCc2cccnc2)cc1	G9a block 71µM (no result: TDP1 inh)
O=C(c1cccc(Cl)c1)N1CCN(Cc2c[nH]c3ccccc23)CC1	JMJD2A Tudor inh 3.5µM
O=C(O)c1ccc(N/N=C/c2ccc(-c3ccc(Cl)cc3Cl)o2)cc1	BAZ2B block inconclusive, G9a block inconclusive
C#CCOCCOCCOCCNc1nc(N2CCN(C(=O)[C@H](CC(N)=O)n3cc([C@@H](N)CC(N)=O)nn3)CC2)nc(N2CCN(C(=O)[C@H](CC(N)=O)n3cc([C@@H](N)CC(N)=O)nn3)CC2)n1	JMJD2A Tudor inh 25µM (no result: BAZ2B block, Sfp inh, G9a block)
O=C1CCCCC1CCc1ccncc1 (centres undefined)	none (no result: BAZ2B block, Sfp inh, TDP1 inh, G9a block)
Cc1nc(Nc2nc3ccccc3o2)nc(C)c1C	JMJD2A Tudor inh inconclusive
COC(=O)N1[C@H](C)C=C[C@]1(Cc1ccccc1)C(=O)NCc1ccc(N(C)C)cc1	none (no result: BAZ2B block, HP1b chromo inh, JMJD2A Tudor inh, G9a block)
CCCCC(=O)Nc1ccc(S(=O)(=O)N2CCCCC2c2cccnc2)cc1 (centres undefined)	none
Cc1ccccc1N=C1NC(=O)/C(=C/c2cccn2C)S1	BAZ2B block inconclusive, HP1b chromo inh inconclusive, JMJD2A Tudor inh 39.8µM, G9a block 44.7µM
CC1(C)CN(c2ccccc2)N(C(=O)c2ccc(F)cc2)C1=O	none
COCCN(CC(=O)Nc1cccc(C)c1C)C(=O)c1ccc2ccccc2n1	none (no result: Sfp inh)
COCC(=O)N1CCC[C@@]2(CCN(Cc3cc(C(F)(F)F)cc(C(F)(F)F)c3)C2)C1	none (no result: BAZ2B block, HP1b chromo inh, TDP1 inh, JMJD2A Tudor inh)
CC(=O)NC(Cc1cccc(F)c1)C(=O)NC1CCN(C(=O)Nc2ccc(C)cc2)CC1 (centres undefined)	none (no result: TDP1 inh)
CC(=O)N1c2ccccc2N2C(c3c(C)c(C)cc(C)c3C)=NON12	none (no result: G9a block)
O=C(CN1CCN(c2ncccn2)CC1)NCc1ccccc1	G9a block 56µM
c1ccc(COc2ncnc3c2ncn3CCCNCCN2CCOCC2)cc1	none (no result: BAZ2B block, Sfp inh, TDP1 inh, G9a block)
C=Cc1ccc(COc2ccc3oc(-c4ccccc4)c(C(=O)OCC)c3c2)cc1	none (no result: Sfp inh, TDP1 inh)
CCSCc1nnc(SCC(=O)Nc2nccs2)n1CC	none
COc1ccc(N2CCN(C(=O)COC(=O)CNC(=O)c3ccccc3)CC2)cc1	none
COC(=O)C1CC(O)CN1C(=O)NC1CCCCC1 (centres undefined)	BAZ2B block inconclusive
CCCc1ccc(-c2c(C)sc(N)c2C#N)cc1	BAZ2B block inconclusive, Sfp inh 35µM, HP1b chromo inh inconclusive, G9a block 40µM
